aSyn yeast inh – rescues yeast growth from alpha-synuclein toxicity; Yeast expressing alpha-synuclein, growth rescue, BacTiter-Glo, 24 h; Potency, µM (highest dose often 46.1 µM), without a hit: at the highest dose growth rescue (activation), hits mostly activators; 370,000 tested, 0.14% active; further: % of control where 0% means no effect; nearly all actives have a fitted effect of over 65% in size
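Screening used galactose-induced yeast with toxic alpha-synuclein levels, exposed to compound for 24 hr at 30 deg C. Cell growth, read with BacTiter-Glo luminescence, gave the measured signal.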
uPA generation – inhibitors of cell surface uPA generation. 330,000 tested, 0.31% active. Potency, µM (doses to about 38.3 µM), without a hit: top-dose activity change, negative = inhibition, usual class: inhibitors. cell surface uPA generation assay, qHTS. AID 540303; active means well fitted inhibition curve with a large enough effect; inconclusive means small, poorly fitted or top-dose-only effect; inactive means no such curve, though single readings can be large or run the other way; tested in mouse RAW 264.7 cells; further: on the % scale 0 is the no-effect control and ±100 the full control effect; nearly all actives have a fitted effect of over 55% in size
FUS yeast rescue – FUS proteinopathy suppression in yeast. S. cerevisiae FUS-expressing, growth rescue, OD600, 24 h. 390,000 tested, 0.24% active. Potency, µM (highest dose often 76.6 µM), usual class: activators;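 further: plate controls were DMSO vehicle for no effect and reference control for full effect; nearly all actives have a fitted effect of over 55% in size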
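Quantitative HTS measuring growth restoration of FUS-toxic yeast. Galactose-induced cells (OD 0.005) were exposed 24hr at 30C to compounds at several concentrations, then absorbance at 600 nm was recorded.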
Abeta yeast res – A-beta toxicity reversal in yeast | yeast expressing A-beta42, growth rescue, OD600, 48 h; response scale: 0% DMSO, 100% iron-clioquinol control | Potency, µM (top dose mostly 46.1 µM), actives largely listed as activators | 410,000 tested, 0.063% active; further: nearly all actives have a fitted effect of over 55% in size
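Yeast A-beta toxicity model in growth medium with pinned compounds, 48 h at 30 C; growth read as absorbance at 600 nm. Normalized to FeCl3/clioquinol equimolar mix (positive) and DMSO (negative).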
TDP43 rescue – inhibitors of TDP-43 toxicity in yeast; Potency, µM (titrated, usually from 46.1 µM), without a hit: at the top dose growth rescue (activation), most hits filed as activators; 410,000 tested, 1.8% active; TDP-43 expressing yeast growth rescue, BacTiter-Glo, 24 h; further: % of control where 0% means no effect; nearly all actives have a fitted effect of over 50% in size
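Growth rescue of TDP-43-toxic yeast measured as ATP luminescence (BacTiter-Glo). Cells grown to mid-log in raffinose, induced in galactose at OD600=0.02, exposed to compound 24 hr at 30 deg C.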
Chronic BCR inh – blocks chronic active B-cell receptor signaling. ABC-DLBCL IkBa-CBG/CBR reporter, luminescence ratio, 4 h. Potency, µM (doses to about 46.1 µM), without a hit: at the highest dose activity change, negative = inhibition, usual class: inhibitors. 340,000 tested, 0.05% active. AID 493014; active means well fitted inhibition curve with a large enough effect in the signal ratio, with a control signal flat, not every such curve was filed as active; inconclusive means small, poorly fitted or top-dose-only effect, or effect the other way, or a change in a side signal; the % refers to the signal ratio;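 further: plate controls were basal doxycycline-induced cells for no effect and cells given 10 µM MG132 for full effect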
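Compounds up to 46 uM were incubated four hours with TMD8 cells whose green CBG68 luciferase is fused to IkappaBalpha; red CBR luminescence normalised the signal, and concentration-effect curves were fitted to fusion, red and ratio data.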
* = called active by the depositor; [ ] = remark or other dose. A selection: hits, their analogues and other compounds. The true share with any hit is near 2.3%. Unless noted, the call rests on the fitted dose curve; in most records, active means well fitted curve in the direction sought with a large enough effect; inconclusive means small, poorly fitted or top-dose-only effect, or another doubt; inactive means no such curve, though single readings can be large; an effect the other way counts as inactive or inconclusive. Potency means the concentration at half of the fitted maximal effect.

`Cc1c(C(=O)NCc2ccc(Cl)cc2)sc2nc3n(c(=O)c12)CCCCC3` gave FUS yeast rescue inactive, Abeta yeast res inactive and TDP43 rescue inconclusive.
CC(C)(C)C1CCc2nc(NC(=O)Cc3ccccc3)sc2C1 (stereo unspecified) was read as FUS yeast rescue inactive, Abeta yeast res inactive and TDP43 rescue 32µM*.
For N/C(=N\OC(=O)CCCOc1ccccc1)c1ccncc1 the results were aSyn yeast inh 9%, uPA generation 3%, FUS yeast rescue inactive, Abeta yeast res inactive, TDP43 rescue -3% and Chronic BCR inh inconclusive.
For Nc1nc2ccccc2cc1C(=O)NCCCCc1ccccc1 the results were aSyn yeast inh -40%, FUS yeast rescue inactive, Abeta yeast res inconclusive and TDP43 rescue 28µM*.
For O=C(Cn1c(=O)cnc2ccccc21)Nc1cc(Cl)ccc1N1CCOCC1 the results were aSyn yeast inh -1%, uPA generation 4%, FUS yeast rescue inactive, Abeta yeast res inactive, TDP43 rescue 13µM* and Chronic BCR inh inconclusive.
For CC(C)Cc1nnc(NC(=O)c2ccc3c(c2)OCCO3)s1 the results were aSyn yeast inh 1%, uPA generation -14%, FUS yeast rescue inactive, Abeta yeast res inactive, TDP43 rescue 20µM* and Chronic BCR inh inconclusive.
`COc1ccc(C2SCCN2C(=S)Nc2cccc(Cl)c2)cc1` (stereo unspecified) gave aSyn yeast inh 19%, uPA generation -9%, Abeta yeast res inactive, TDP43 rescue 18µM* and Chronic BCR inh 0%.
Screening CCOC(=O)c1ccc(NC(=O)Nc2nncs2)cc1 returned aSyn yeast inh 0%, FUS yeast rescue inactive, Abeta yeast res inactive and TDP43 rescue 12%.
`Cc1cc(SCC(=O)NC(=O)NCc2ccco2)nc2ccccc12` gave aSyn yeast inh -1%, uPA generation -8%, FUS yeast rescue inconclusive, Abeta yeast res inactive, TDP43 rescue inconclusive and Chronic BCR inh inconclusive.
O=C1C=C(c2ccc(OC(F)(F)F)cc2)C[C@@H](c2ccc(F)cc2)C1 was read as aSyn yeast inh -7%, uPA generation 10%, FUS yeast rescue inactive, Abeta yeast res inconclusive, TDP43 rescue 14µM* and Chronic BCR inh inconclusive.
Screening COc1cccc(SCc2noc(C(=O)NCC3CC3)c2C(=O)NCC2CC2)c1 returned aSyn yeast inh 7%, uPA generation 15%, FUS yeast rescue inconclusive, Abeta yeast res inactive and TDP43 rescue 16%.
COc1ccc2sc(N(Cc3cccnc3)C(=O)COc3ccccc3)nc2c1 was read as FUS yeast rescue inactive, Abeta yeast res inactive, TDP43 rescue 11% and Chronic BCR inh -1%.
For COc1ccc(-c2cc(C(=O)N3CCN(c4ccccc4OC)CC3)no2)cc1 the results were aSyn yeast inh -6%, uPA generation 3%, FUS yeast rescue inactive, Abeta yeast res inactive, TDP43 rescue -12% and Chronic BCR inh inconclusive.
For O=C(OC1CCCCC1)c1ccc(NC(=O)c2ccco2)cc1 the results were aSyn yeast inh -26%, uPA generation -4%, FUS yeast rescue inactive, Abeta yeast res inactive[9.22 µM], TDP43 rescue 35µM* and Chronic BCR inh inconclusive.
Screening O=C1C=C(c2cc(Cl)cc(Cl)c2)C[C@@H](c2ccc(F)cc2)C1 returned aSyn yeast inh 1%, uPA generation -28%, FUS yeast rescue inactive, Abeta yeast res inactive, TDP43 rescue inconclusive and Chronic BCR inh 12%.
`Cc1cccc(Nc2ncccc2C(=O)NCc2cccs2)c1C` gave aSyn yeast inh -7%, uPA generation 4%, FUS yeast rescue inactive, Abeta yeast res inactive, TDP43 rescue 7.9µM* and Chronic BCR inh 11%.
`O=C(CSc1nnc(CNC(=O)c2ccccc2F)o1)Nc1cccc(C(F)(F)F)c1` gave aSyn yeast inh -6%, uPA generation 0%, FUS yeast rescue inactive, Abeta yeast res inactive, TDP43 rescue 5% and Chronic BCR inh 0%.
For CCOc1cccc(NC(=O)C2CC(=O)N(CC)C(=Nc3ccc(F)cc3)S2)c1 (stereo unspecified) the results were aSyn yeast inh inconclusive, FUS yeast rescue inactive, Abeta yeast res inconclusive and TDP43 rescue 22µM*.
For Cc1ccc(-n2nc3c(=O)n(CC(=O)NCCCc4ccccc4)nc(C)c3c2C)cc1 the results were aSyn yeast inh 2%, uPA generation 0.5µM*, FUS yeast rescue inactive, Abeta yeast res inactive, TDP43 rescue 12% and Chronic BCR inh 7%.
`O=C(NCc1cccc(Cl)c1)c1cccc2c(-c3cccnc3)coc12` gave aSyn yeast inh 17%, FUS yeast rescue inconclusive, Abeta yeast res inactive and TDP43 rescue 18µM*.
`Cc1ccc(-n2nc(CO)c(C(=O)NCc3cccs3)n2)cc1` gave FUS yeast rescue inactive, Abeta yeast res inactive and TDP43 rescue 6%.
COc1ccccc1N1CCN(C(=O)COc2ccccc2C#N)CC1 was read as FUS yeast rescue inactive, Abeta yeast res inactive and TDP43 rescue inconclusive.
Screening O=C(COC(=O)/C=C/c1ccc(C(F)(F)F)cc1)NC1CC1 returned aSyn yeast inh 14%, uPA generation -2%, FUS yeast rescue inactive, Abeta yeast res inactive, TDP43 rescue 6.3µM* and Chronic BCR inh 8%.
For Cc1cccn2c(=O)c3cc(C(=O)NCCN4CCOCC4)n(Cc4ccccc4)c3nc12 the results were Chronic BCR inh 0%.
`C/C(=N\NS(=O)(=O)c1ccc(Br)cc1)c1ccc(-n2ccnc2)cc1` gave aSyn yeast inh 5%, uPA generation -7%, FUS yeast rescue inactive, Abeta yeast res inactive, TDP43 rescue 6% and Chronic BCR inh inconclusive.
S=C1NC[C@H](Cc2ccccc2)N1CC1CCN(CCCC2CCCC2)CC1 was read as aSyn yeast inh -1%, uPA generation -29%, FUS yeast rescue inactive, Abeta yeast res inactive and TDP43 rescue 7%.
`Cc1ccc(-c2ccnc3c(Br)c(C)nn23)cc1` gave aSyn yeast inh inconclusive, uPA generation -3%, FUS yeast rescue inactive, Abeta yeast res inactive, TDP43 rescue 17% and Chronic BCR inh 0%.

Assay outcomes deposited in PubChem BioAssay by National Center for Advancing Translational Sciences (NCATS).
